Screens deposited in PubChem by several laboratories.
Bead autofluor = flagged as autofluorescent in microsphere protease counterscreen; AID 624483; compound autofluorescence counterscreen, microsphere flow cytometry; hits give high values; hit rate 3.1% among 360,000; fluorescence intensity (test concentration not listed); in the data active means fluorescence intensity above about 16000; inconclusive means no clear call, values can overlap the other calls
FBA Mtb inh = inhibits M. tuberculosis FBA enzyme | hit rate 2.3% among 360,000 | P9WQA3 | purified M. tuberculosis FBA, fluorescence read-out | inhibition, % at 1 µM; in the data active means inhibition above about 27%
BoNT-F LC inh = BoNT F light chain protease inhibition; AID 588497; Multiplex microsphere protease cleavage assay, flow cytometry; inhibition, % at 10 µM; hit rate 0.22% among 360,000; in the data active means inhibition above about 35%, passing the limit was not always enough; inconclusive means no clear call, values can overlap the other calls
GDH-TPI counter-1 = counter-screen for M. tuberculosis FBA inhibitors: GDH-TPI coupled enzymes; GDH-TPI coupled enzyme counterscreen, NADH absorbance; inhibition, % at 4.8 µM; hit rate 1.2% among 360,000; in the data active means inhibition above about 30%
BoNT A protease = BoNT A light chain protease inhibition. hit rate 0.17% among 360,000. inhibition, % at 10 µM. AID 588499. multiplex microsphere protease substrate cleavage, flow cytometry
Anthrax LF inh2 = anthrax lethal factor protease inhibition. P15917. multiplex microsphere protease cleavage assay, LF. inhibition, % at 10 µM. hit rate 0.12% among 360,000
Target sequence (P15917 whole entry, looked up): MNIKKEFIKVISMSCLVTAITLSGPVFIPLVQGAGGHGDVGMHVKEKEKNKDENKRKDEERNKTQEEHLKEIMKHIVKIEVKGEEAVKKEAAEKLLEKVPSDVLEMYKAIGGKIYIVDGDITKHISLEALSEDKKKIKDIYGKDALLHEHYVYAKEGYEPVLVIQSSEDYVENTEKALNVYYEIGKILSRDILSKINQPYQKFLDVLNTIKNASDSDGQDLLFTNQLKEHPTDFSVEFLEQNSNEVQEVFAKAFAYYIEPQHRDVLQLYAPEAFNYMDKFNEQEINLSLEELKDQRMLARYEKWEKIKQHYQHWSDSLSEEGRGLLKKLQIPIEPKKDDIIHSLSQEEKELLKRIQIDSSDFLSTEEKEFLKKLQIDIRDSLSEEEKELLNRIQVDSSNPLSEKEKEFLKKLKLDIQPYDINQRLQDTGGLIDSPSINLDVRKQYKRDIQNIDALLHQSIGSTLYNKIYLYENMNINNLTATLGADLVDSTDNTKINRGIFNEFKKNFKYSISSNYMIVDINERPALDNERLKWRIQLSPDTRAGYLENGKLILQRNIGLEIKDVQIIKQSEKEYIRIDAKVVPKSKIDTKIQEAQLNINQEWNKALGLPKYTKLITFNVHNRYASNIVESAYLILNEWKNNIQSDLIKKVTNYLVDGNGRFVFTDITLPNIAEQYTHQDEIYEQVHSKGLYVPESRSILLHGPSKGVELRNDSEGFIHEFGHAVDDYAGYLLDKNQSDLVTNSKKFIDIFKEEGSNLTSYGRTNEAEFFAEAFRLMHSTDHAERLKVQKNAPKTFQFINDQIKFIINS
Mtb FBA inh conf = confirmation of M. tuberculosis fructose-bisphosphate aldolase inhibitors. shares compounds with FBA Mtb inh. purified M. tuberculosis FBA, fluorescence read-out. inhibition, % at 1 µM. hit rate 78% among 5,600; in the data active means inhibition above about 27%
GDH-TPI counter-2 = counter-screen for M. tuberculosis FBA inhibitors: GDH-TPI coupled enzyme inhibition; inhibition, % at 1 µM; GDH-TPI coupled enzyme counterscreen, fluorescence; hit rate 81% among 5,600; shares compounds with FBA Mtb inh; in the data active means inhibition above about 10%
Hits are given with their value; n = inactive; u = inconclusive; x = no result shown; + = active, no number. A selection: hits, their analogues and other compounds. The true share with any hit is near 6.6%. Unless noted, no stated cut-off is given here; in the data, active means inhibition above about 30%; inconclusive means no clear call, values can overlap the other calls; inactive means below that.

SMILES	Bead autofluor	FBA Mtb inh	BoNT-F LC inh	GDH-TPI counter-1	BoNT A protease	Anthrax LF inh2	Mtb FBA inh conf	GDH-TPI counter-2
CCNC(=O)N(C)C[C@H]1N[C@@](C)(C(=O)OC)[C@H]2C(=O)N(Cc3ccccc3)C(=O)[C@@H]12	n	n	n	n	n	n	x	x
CCOC(=O)Cn1c(-c2ccccn2)nc2ccccc21	n	35	n	n	n	n	91	79
CCN1CCN(c2nc3c(C)cccn3c(=O)c2/C=C(\C#N)C(=O)NC)CC1	n	30	n	n	n	n	32	20
CN(C)C(CNc1ccc(S(C)(=O)=O)cc1[N+](=O)[O-])Cc1ccccc1 (centres undefined)	n	n	n	n	n	n	x	x
Cc1c(NC(=S)N/N=C/c2ccc(N(C)C)cc2)c(=O)n(-c2ccccc2)n1C	n	33	n	33	n	n	116	88
FC(F)(F)c1nc2nc(Cl)c(Cl)nc2n1CCCN1CCOCC1	n	48	n	n	n	n	+	+
O=C(CSc1ncnc2nc[nH]c12)c1ccc2ccccc2c1	n	n	n	n	n	n	x	x
CCCc1cc(=O)oc2cc(C)cc(OCC(=O)Nc3cccnc3)c12	n	82	n	n	n	n	n	n
Clc1cncc(Cl)c1NNc1c2ccccc2nc2ccccc12	n	39	n	n	n	n	81	66
Cc1ccc(C)c(NC(=O)C2CCCN2/C=C/C(=O)C(F)(F)F)c1 (centres undefined)	n	n	n	n	n	n	x	x
Cc1ccc2nc(-c3ccc(C#N)cc3)c(Cc3ccccn3)n2c1	n	61	n	x	n	n	146	94
Cc1cccnc1NC(=O)Nc1cccc2ccccc12	n	56	n	n	n	n	90	73
S=c1[nH]c(-c2ccccc2)cn1/N=C/c1ccc(Br)cc1	n	33	n	n	n	n	170	126
N#C/C(=C\c1cccnc1)c1ccccn1	n	37	n	n	n	n	45	41
O=C1c2oc3ccccc3c(=O)c2C(c2ccc(O)cc2)N1c1nccs1 (centres undefined)	n	n	n	n	n	n	x	x
Clc1cccc(Cc2ccc(Cl)nn2)c1	n	n	n	n	n	n	x	x
CC1=C(C(=O)OC(C)C)C(c2ccc(N(C)C)cc2)C2=C(CC(C)(C)CC2=O)N1 (centres undefined)	n	n	n	n	n	n	x	x
Cc1c2ccccc2nc2c(F)c(N(C)C)c(F)c(F)c12	n	n	n	n	n	n	x	x
COc1cc(OC)c(Cl)cc1N	n	45.3	u	n	n	n	67.0	51.0
Cc1cc(OC(=O)c2ccco2)c2c3c(c(=O)oc2c1)CCCC3	n	n	n	n	n	n	x	x
CCCN1C(=O)c2ccccc2NC1c1ccc(OC)cc1OC (centres undefined)	n	80.9	n	n	n	n	44.9	43.1
CCOc1ccc(NC(=O)CN(C)C(=O)c2cc(-c3ccc(OC)cc3)nc3ccccc23)cc1OCC	n	28	n	n	n	n	51	39
CC(C)[C@@H](CO)NC(=O)[C@H]1O[C@@H](n2cnc3c(N)ncnc32)[C@H](O)[C@@H]1O	n	n	n	x	n	n	x	x
COC(=O)CSc1nnc(CNS(=O)(=O)c2ccc(C)cc2)n1C	n	n	n	n	n	n	x	x
CC1=C(N2CCCCC2)CCC1=O	n	n	n	n	n	n	x	x
SMILES	Bead autofluor	FBA Mtb inh	BoNT-F LC inh	GDH-TPI counter-1	BoNT A protease	Anthrax LF inh2	Mtb FBA inh conf	GDH-TPI counter-2
CCCCNc1c(-c2ccc(OC)c(SC3CCCCC3)c2)nc2ccc(C)cn12	n	36	n	n	n	n	+	161
CC1(C)Cc2c(cnn2-c2ccc(F)cc2)C(NC(=O)CN2CCCC2=O)C1 (centres undefined)	n	n	n	n	n	n	x	x
COc1ccc(CNc2nc3ccccc3n2C)c(OC)c1	n	n	n	n	n	n	x	x
Cn1c(NCc2ccccc2)nc2c1c(=O)n(Cc1ccc(Br)cc1)c(=O)n2C	n	n	n	n	n	n	x	x
N#C/C(=C(/O)c1ccc(Cl)c([N+](=O)[O-])c1)c1nc2ccccc2[nH]1	n	n	n	n	n	n	x	x
Cn1c(Br)nc2c1c(=O)n(Cc1ccccc1)c(=O)n2C	n	n	u	n	n	n	x	x
COc1ccc(-n2cc(CNC3CCN(C)CC3)c(-c3cccc(F)c3)n2)cc1	n	63.5	n	n	n	n	189.5	161.8
Fc1ccc(N2N=C(c3cccs3)CC2c2ccccc2)cc1 (centres undefined)	n	n	n	n	n	n	x	x
COc1cccc(NC(=O)C(NCCC(C)C)c2ccccc2)c1 (centres undefined)	n	n	n	n	n	n	x	x
Oc1ccc2ccccc2c1C=Nc1ccccc1-c1nc2ccccc2[nH]1	n	67.1	n	n	n	n	61.6	38.2
O=C(NN=C1CCCC1)c1cccc(Br)c1	n	n	n	n	n	n	x	x
CC1CC(C)CN(C(=O)C2CCN(S(=O)(=O)c3cccc4cccnc34)CC2)C1 (centres undefined)	n	n	n	n	n	n	x	x
COc1ccc(S(=O)(=O)N2CCCCC2)cc1NC(=O)C1CC(=O)N(Cc2ccccc2)C1 (centres undefined)	n	n	n	n	n	n	x	x
COc1cccc(NC(=O)CSc2nnc(-c3ccoc3C)n2C)c1	n	n	n	n	n	n	x	x
CCC(CO)NC(=O)C1C=C2c3cccc4[nH]cc(c34)CC2N(C)C1 (centres undefined)	n	83	n	n	n	n	+	+
CCN(CC)S(=O)(=O)c1ccc(Cl)c(NC(C)=O)c1	n	n	n	n	n	n	x	x
COc1ccc(CCNC(=O)C(=O)c2cn(CC(=O)N3CCOCC3)c3ccccc23)cc1OC	n	27.1	n	n	n	n	+	+
Cc1ccc(-c2cc3nc(-c4ccccc4)cc(N)n3n2)cc1	n	29	n	n	n	n	n	n
Cc1ccccc1S(=O)(=O)N1C[C@H]2[C@H]3C(=O)N(c4ccccc4)C(=O)[C@H]3CC(=O)[C@H]2[C@@H]1c1ccc(Cl)cc1	n	n	n	x	n	n	x	x
CCOc1cc(-c2cc(-c3ccc(N)cc3)nc(N)c2C#N)ccc1O	n	29	u	n	n	n	52	45
O=C(O)C1CC=CCC1C(=O)N1CCN(c2nc(-c3ccccc3)c3ccccc3n2)CC1 (centres undefined)	n	n	n	n	n	n	x	x
CCOc1c2ccc(C(=O)NCc3cc(C(F)(F)F)cc(C(F)(F)F)c3)cc2nn1C	n	57	n	n	n	n	60	44
O=c1ccc2ccc(OCCOc3cccc(Cl)c3)cc2o1	u	49	n	n	n	n	173	157
COc1ccc(CC(=O)Nc2ccccc2C(=O)N2CCOCC2)cc1	n	n	n	n	n	n	x	x
O=C(Nc1c(C(=O)N2CCOCC2)cnn1-c1ccccc1)c1ccccc1F	n	n	n	n	n	n	x	x
Cn1ccnc1-c1ccc(-c2nccn2C)cc1	n	52	u	n	n	n	+	186
CCOc1c2ccc(C(=O)NCc3cc(C(F)(F)F)cc(C(F)(F)F)c3)cc2nn1CCOC	n	43	n	n	n	n	105	64
CCCS(=O)(=O)NC(=O)C1(C)CCN(C(=O)c2cccc(C(F)(F)F)c2)C1 (centres undefined)	n	n	n	n	n	n	x	x
CCOC(=O)c1ccc2nc(C)c3c(c2c1)OC(C)C3 (centres undefined)	n	37.7	n	n	n	n	175.3	130.3
CCN(C(=O)COC(=O)c1ccc(Cl)cc1N)C1CCCCC1	n	31	n	n	n	n	93	87
